Laboratory results from PubChem BioAssay.
A number with no mark means an inactive call. Entries that show only a call come without a potency. For part of these data: Potency and affinity values are given separately. Active and inactive are the calls of the source. Unless noted, no rule for the calls is given here.

Key:
[1] = antimalarial activity against Dd2 strain (AID 2302;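 active = growth inhibition above 50% at the single 2 µM test dose, taken to imply half-maximal potency below 2 µM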); settings: P. falciparum Dd2 in RBCs, LDH growth readout, 72 h; at 2 µM; stronger effect = higher value
[2] = HepG2 cytotoxicity, primary screen, cytotoxicity control for P. falciparum antimalarial project, cell-based, ATP luminescence (AID 2303;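 active = inhibition above 50%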); settings: HepG2 viability, 24-48 h, at 10 µM, stronger effect = higher value
[3] = biological target: L-lactate dehydrogenase (Plasmodium falciparum (isolate CDC / Honduras)) (UniProt Q27743); assay: PfLDH activity inhibition – cell lysate, 3D7 strain, counter-screen for P. falciparum growth inhibition project (AID 2304); settings: P. falciparum 3D7 crude extract, LDH APAD/NBT absorbance; at 2 µM; stronger effect = higher value
L-lactate dehydrogenase (Plasmodium falciparum (isolate CDC / Honduras)), sequence (Q27743 whole entry, looked up): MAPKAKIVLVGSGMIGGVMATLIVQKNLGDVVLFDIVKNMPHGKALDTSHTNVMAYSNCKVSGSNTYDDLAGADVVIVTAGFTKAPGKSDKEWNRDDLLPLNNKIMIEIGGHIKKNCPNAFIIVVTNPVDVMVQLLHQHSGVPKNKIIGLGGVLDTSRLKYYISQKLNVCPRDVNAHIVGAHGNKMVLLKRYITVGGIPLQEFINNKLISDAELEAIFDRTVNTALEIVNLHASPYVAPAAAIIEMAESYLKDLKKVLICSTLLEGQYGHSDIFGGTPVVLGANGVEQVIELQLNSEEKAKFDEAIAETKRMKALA

[4] = inhibition of 3D7 malaria parasite growth – strain 3D7 (AID 2306); settings: P. falciparum 3D7 erythrocytic growth, LDH absorbance, 72 h; at 2 µM; stronger effect = higher value
[5] = biological target: Calcium-dependent protein kinase 1 (Plasmodium falciparum (isolate 3D7)) (UniProt P62344); assay: PfCDPK1 kinase inhibitors, biochemical, TCAMS library (AID 1159585; cut-off not given, nearly all actives have IC50 up to about 0.98 µM;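 also: inhibitors leave more ATP so luminescence rises with inhibition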); settings: recombinant PfCDPK1, Kinase-Glo ATP depletion luminescence
Calcium-dependent protein kinase 1 (Plasmodium falciparum (isolate 3D7)), sequence (P62344 whole entry, looked up): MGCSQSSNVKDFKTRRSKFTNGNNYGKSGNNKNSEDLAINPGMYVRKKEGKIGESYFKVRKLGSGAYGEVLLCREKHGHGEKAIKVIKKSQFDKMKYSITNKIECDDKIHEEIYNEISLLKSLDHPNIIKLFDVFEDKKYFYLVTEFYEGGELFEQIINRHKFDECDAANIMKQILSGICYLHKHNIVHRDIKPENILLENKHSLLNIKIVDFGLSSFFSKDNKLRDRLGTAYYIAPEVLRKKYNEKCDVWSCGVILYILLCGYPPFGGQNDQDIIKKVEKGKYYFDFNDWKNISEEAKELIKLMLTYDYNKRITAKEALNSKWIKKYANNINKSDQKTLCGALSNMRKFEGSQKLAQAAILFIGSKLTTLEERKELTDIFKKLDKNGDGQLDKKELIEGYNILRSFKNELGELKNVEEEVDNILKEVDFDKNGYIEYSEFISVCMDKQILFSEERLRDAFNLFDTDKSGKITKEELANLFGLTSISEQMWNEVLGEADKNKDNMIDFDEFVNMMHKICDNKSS

[6] = biological target: Plasmodium falciparum protein kinase 6 (PK6, PF3D7_1337100) (UniProt Q8IDW1); assay: PfPK6 kinase inhibitors, biochemical, TCAMS library (AID 1159586); settings: recombinant PfPK6, Kinase-Glo ATP depletion luminescence
Plasmodium falciparum protein kinase 6 (PK6, PF3D7_1337100), sequence (Q8IDW1 1-305): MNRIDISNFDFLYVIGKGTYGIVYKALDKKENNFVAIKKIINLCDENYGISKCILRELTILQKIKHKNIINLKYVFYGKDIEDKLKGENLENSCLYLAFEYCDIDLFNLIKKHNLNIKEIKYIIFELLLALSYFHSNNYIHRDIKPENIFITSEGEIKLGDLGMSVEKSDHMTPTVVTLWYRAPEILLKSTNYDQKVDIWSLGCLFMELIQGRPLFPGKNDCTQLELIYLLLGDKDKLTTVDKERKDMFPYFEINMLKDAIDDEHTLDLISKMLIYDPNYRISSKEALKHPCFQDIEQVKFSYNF

[7] = biological target: Protein kinase 7 (PK7), Plasmodium falciparum 3D7 (PF3D7_0213400) (UniProt Q7YTF7); assay: inhibition of Plasmodium PK7 catalytic activity – biochemical, TCAMS antimalarial set, Kinase-Glo luminescence (AID 1159587); settings: recombinant PfPK7, Kinase-Glo ATP depletion luminescence
Protein kinase 7 (PK7), Plasmodium falciparum 3D7 (PF3D7_0213400), sequence (Q7YTF7 1-343): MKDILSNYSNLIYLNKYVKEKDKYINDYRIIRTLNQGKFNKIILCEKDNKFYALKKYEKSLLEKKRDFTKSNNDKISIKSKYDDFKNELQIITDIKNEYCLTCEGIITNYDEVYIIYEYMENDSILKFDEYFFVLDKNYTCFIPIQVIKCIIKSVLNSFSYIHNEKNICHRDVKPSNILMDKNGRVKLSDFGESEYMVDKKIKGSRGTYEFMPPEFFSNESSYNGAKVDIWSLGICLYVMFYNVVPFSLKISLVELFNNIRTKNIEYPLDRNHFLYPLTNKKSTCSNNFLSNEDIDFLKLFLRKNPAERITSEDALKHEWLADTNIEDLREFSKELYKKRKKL

[8] = biological target: Calcium-dependent protein kinase 4 (Plasmodium falciparum (isolate 3D7)) (UniProt Q8IBS5); assay: PfCDPK4 kinase inhibitors, biochemical, TCAMS library (AID 1159588; cut-off not given, nearly all actives have IC50 up to about 0.91 µM); settings: recombinant PfCDPK4, Kinase-Glo ATP depletion luminescence
Calcium-dependent protein kinase 4 (Plasmodium falciparum (isolate 3D7)), sequence (Q8IBS5 whole entry, looked up): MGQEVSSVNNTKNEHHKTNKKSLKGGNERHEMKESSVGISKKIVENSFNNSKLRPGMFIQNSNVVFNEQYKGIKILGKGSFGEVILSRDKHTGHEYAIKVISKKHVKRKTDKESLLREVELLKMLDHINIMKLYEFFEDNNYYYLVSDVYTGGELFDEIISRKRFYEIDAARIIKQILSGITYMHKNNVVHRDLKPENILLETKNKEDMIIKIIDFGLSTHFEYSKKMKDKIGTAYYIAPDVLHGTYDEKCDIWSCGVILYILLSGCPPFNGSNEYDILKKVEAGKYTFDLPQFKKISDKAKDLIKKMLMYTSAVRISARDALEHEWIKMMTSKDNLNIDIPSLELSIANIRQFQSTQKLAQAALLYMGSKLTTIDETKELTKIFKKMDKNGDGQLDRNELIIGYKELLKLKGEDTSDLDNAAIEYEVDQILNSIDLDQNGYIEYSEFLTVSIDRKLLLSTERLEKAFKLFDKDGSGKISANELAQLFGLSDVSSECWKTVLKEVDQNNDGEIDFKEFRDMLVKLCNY

Compound	growth inhibition [1]	inhibition [2]	inhibition [3] [%]	growth inhibition [4]	outcome [5]	outcome [6]	outcome [7]	outcome [8]
C=CCc1cc(Cc2cnc(N)nc2N)c2ccc(C)nc2c1O	3%	51% (active)	0	84% (active)	inactive	inactive	inactive	inactive
COc1ccc(NC(=O)[C@H](Cc2ccccc2)Nc2cc(C)nc(NCCc3ccc(F)cc3)n2)cc1	82% (active)	17%	-3	101% (active)	inactive	inactive	inactive	inactive
O=C(Nc1ccc(Cl)cc1)Nc1nc2ccc([N+](=O)[O-])cc2[nH]1	6%	-2%	3	101% (active)	inactive	inactive	inactive	inactive
Fc1cccc(COc2ccc(Nc3ncnc4sc(C#C[C@H]5CCCN5)cc34)cc2F)c1	17%	13%	5	98% (active)	inactive	inactive	inactive	inactive
Cc1c(Cl)ccc2sc(N3CCN(C(=O)c4ccc([N+](=O)[O-])o4)CC3)nc12	93% (active)	-2%	3	96% (active)	inactive	inactive	inactive	inactive
CCN(CC)CCN(Cc1ccc(-c2ccc(Br)cc2)cc1)C(=O)Cn1c(CCc2cccc(F)c2F)nc(=O)c2ccccc21	74% (active)	37%	1	98% (active)	inactive	inactive	inactive	inactive
Brc1cccc(Nc2nccc(Nc3ccc(Oc4ccccc4)cc3)n2)c1	5%	-6%	-4	89% (active)	inactive	inactive	inactive	inactive
CC(C)(C)N1CCC(N(Cc2ccc(-c3ccc(C(F)(F)F)cc3)cc2)C(=O)Cn2c(CCc3cccc(F)c3F)cc(=O)c3ccccc32)CC1	97% (active)	100% (active)	4	100% (active)	inactive	inactive	inactive	inactive
Cc1cc(N[C@@H](CC(C)C)C(=O)NCCOc2ccccc2)nc(NCCOc2ccccc2)n1	6%	-4%	-2	89% (active)	inactive	inactive	inactive	inactive
CC(C)CNCc1cccc(-c2ccc(CN(C(=O)NCCc3ccccc3)C3CCN(Cc4ccccc4)CC3)cc2)c1	47%	99% (active)	5	98% (active)	inactive	inactive	inactive	inactive
Cc1noc(-c2ccc(O)cc2O)c1-c1ccc2c(c1)OCCCO2	99% (active)	8%	-4	100% (active)	inactive	inactive	inactive	inactive
COc1cc(-c2cc3cc(Cl)c(Cl)cc3[nH]2)ccc1C(=O)NC1CCN(Cc2ccccc2)CC1	101% (active)	12%	-3	102% (active)	inactive	inactive	inactive	inactive
C[C@@H](N=C(Nc1ccc(C#N)cc1O)Nc1ccccc1Cl)c1ccc(Br)cc1	70% (active)	33%	0	98% (active)	inactive	inactive	inactive	inactive
CCOc1ccc(-c2nc(NC(=O)CS(=O)(=O)c3ccccc3)sc2C)cc1	59% (active)	6%	2	100% (active)	inactive	inactive	inactive	inactive
O=c1c(NCCCN(Cc2ccc(F)cc2)c2ccccn2)c(NCc2ccncc2)c1=O	95% (active)	30%	3	101% (active)	inactive	inactive	inactive	inactive
CCNc1cc(C(=O)N[C@@H](Cc2ccccc2)[C@H](O)CNCCc2cccc(C(F)(F)F)c2)cc(N2CCCC2=O)c1	93% (active)	7%	1	96% (active)	inactive	inactive	inactive	inactive
Cc1cnc(N2CCN(CCCN3CCCC3)CC2)nc1Oc1ccc(-n2ccnc2)cc1	82% (active)	12%	4	99% (active)	inactive	inactive	inactive	inactive
C=C[C@]1(C)C[C@@H](OC(=O)c2n[nH]c3ccccc3c2=O)[C@]2(C)[C@H](C)CC[C@]3(CCC(=O)[C@H]32)[C@@H](C)[C@@H]1O	84% (active)	-6%	0	96% (active)	inactive	inactive	inactive	inactive
CN(C)c1cccc2c1nc(-c1ccco1)n2CC1CCCN1 (configuration not stated)	46%	-1%	6	86% (active)	inactive	inactive	inactive	inactive
COc1ccc(F)cc1-c1ccccc1CNC(=O)c1cnn(-c2ccc([N+](=O)[O-])cc2)c1C(F)(F)F	75% (active)	-3%	-4	89% (active)	inactive	inactive	inactive	inactive

Compound	growth inhibition [1]	inhibition [2]	inhibition [3] [%]	growth inhibition [4]	outcome [5]	outcome [6]	outcome [7]	outcome [8]
COc1cc(C(=O)NC2CC(C)(C)NC(C)(C)C2)ccc1-c1cc2cc(Cl)c(Cl)cc2[nH]1	31%	41%	6	99% (active)	inactive	inactive	inactive	inactive
CCOc1ccc2c(NN=Cc3cccc(OC)c3)cc(C)nc2c1	81% (active)	38%	-5	97% (active)	inactive	inactive	inactive	inactive
Cc1ccc(NC(=O)c2cccc(C#N)c2)cc1-c1ccc(C(=O)Nc2ccncc2)cc1	64% (active)	38%	-1	94% (active)	inactive	inactive	inactive	inactive
O=C(Nc1ccc(-c2cccc(-c3nc4ccc(C(F)(F)F)cc4[nH]3)c2)cc1)c1ccc(=O)[nH]n1	13%	72% (active)	-4	87% (active)	inactive	inactive	inactive	inactive
Cc1cc(N(C)C)nc(Nc2ccc(NC(=O)c3ccc(Br)o3)cc2)n1	57% (active)	1%	-2	101% (active)	inactive	inactive	inactive	inactive
Cc1ccc(NC(=O)c2ccc3ncccc3c2)cc1OC1CCN(Cc2ccsc2)CC1	29%	21%	-2	93% (active)	inactive	inactive	inactive	inactive
O=C(Nc1cccc(Cl)c1)N(CCCn1ccnc1)Cc1csc(-c2ccc(CNCc3ccccc3)cc2)n1	45%	11%	4	102% (active)	inactive	inactive	inactive	inactive
NC(N)=NN=CC(=O)Nc1ccc(C(F)(F)F)cc1	9%	5%	1	100% (active)	inactive	inactive	inactive	inactive
O=C(Nc1cccc(CN2CCN(C(=O)c3cccc(Cl)c3)CC2)c1)c1ccco1	94% (active)	7%	2	96% (active)	inactive	inactive	inactive	inactive
COc1ccc2nc3cc(Cl)ccc3c(Nc3ccc(Sc4ccc(Nc5c6ccc(Cl)cc6nc6ccc(OC)cc56)cc4)cc3)c2c1	94% (active)	1%	-4	92% (active)	inactive	inactive	inactive	inactive
CC(=O)Nc1ccc(CN(Cc2ccc(C)cc2)Cc2cccc(Oc3ccccc3)c2)cc1	87% (active)	34%	1	84% (active)	inactive	inactive	inactive	inactive
COc1ccc(-c2csc(C(=O)NC3CCC(N4CCC(c5ccccc5C)CC4)CC3)c2)cc1 (configuration not stated)	99% (active)	64% (active)	-1	101% (active)	inactive	inactive	inactive	inactive
FC(F)(F)c1ccc(NC(=S)N2CCC(CCN3CCC(c4c[nH]c5ccccc45)CC3)CC2)cc1	37%	44%	0	98% (active)	inactive	inactive	inactive	inactive
COc1cccc(CN2CCCN(Cc3cccc(NC(=O)c4ccc(-c5ccccc5)cc4)c3)CC2)c1	8%	35%	-1	86% (active)	inactive	inactive	inactive	inactive
CCCn1c(Sc2ccc(C#N)c([N+](=O)[O-])c2)nnc1-c1ccc(Cl)cc1	95% (active)	12%	-3	96% (active)	inactive	inactive	inactive	inactive
Nc1nccc2ccc(-c3cccc(O)c3)cc12	71% (active)	43%	7	95% (active)	inactive	inactive	inactive	inactive
O=C(NCCN1CCCC1)c1ccc(-c2ccc(-c3nc4ccc(C(F)(F)F)cc4[nH]3)s2)cc1	65% (active)	31%	4	97% (active)	inactive	inactive	inactive	inactive
COc1cccc(-c2cc(-c3ccc(NC(=O)c4ccccc4)cc3)c3c(N)ncnc3n2)c1	98% (active)	-4%	0	99% (active)	inactive	inactive	inactive	inactive
COc1cc(Nc2ccc3cc(S(=O)(=O)N4CCCCC4C)ccc3n2)cc(OC)c1OC (configuration not stated)	78% (active)	-5%	-1	88% (active)	inactive	inactive	inactive	inactive
